This passage reports growth results from PubChem BioAssay (NCI).

Compounds without any hit were thinned out: in the full panel of roughly 83,000, 20% have a hit.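 In brief: 96-well plates, 48 h treatment, single concentration, percent growth endpoint.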 Unmarked numbers belong to inactive results. Active and inactive are the calls of the source. Rule for the calls: active = growth percent below 10; inactive = the rest.

Some test systems named below: DU-145 prostate; K-562 leukemia; MALME-3M melanoma; MDA-MB-231 breast; RXF 393 renal; SF-268 CNS; SF-295 CNS; SF-539 CNS; UACC-257 melanoma; M14 melanoma; HCT-15 colon; HT29 colon; SNB-75 CNS; SNB-19 CNS; U251 CNS; PC-3 prostate; SK-MEL-5 melanoma; UACC-62 melanoma; LOX IMVI melanoma; SK-MEL-28 melanoma.
What all share (assay): NCI-60 one-dose screen, 48 h (100 = growth as untreated, 0 = no growth, -100 = all killed)
Common to all, as to conditions: 10 µM unless noted

`C#C[C@]1(O)CC[C@H]2[C@@H]3CC=C4c5nc(Nc6ccccc6[N+](=O)[O-])sc5CC[C@]4(C)[C@H]3CC[C@@]21C`: the growth with DU-145 prostate was 55.3%; in the assay on K-562 leukemia, 8.86% (active); in the assay on MALME-3M melanoma, 51.7%; in the assay on MDA-MB-231 breast, 52.4%; with RXF 393 renal, -44% (active); in the assay with SF-268 CNS, 52.8%. In addition, the growth is -46.1% (active) in the assay on SF-295 CNS; -31.5% (active) in the assay on SF-539 CNS; 73% in the assay with UACC-257 melanoma; -23.1% (active) in the assay with M14 melanoma; 35.3% in the assay on HCT-15 colon; 55.7% with HT29 colon. For the same compound, the growth in the assay with SNB-75 CNS is 17.9%; in the assay on SNB-19 CNS, 76.6%; in the assay with U251 CNS, 39.7%; in the assay on PC-3 prostate it was 41.8%; with SK-MEL-5 melanoma, 60.6%; with UACC-62 melanoma, 67.8%. Also, the growth in the assay on LOX IMVI melanoma was 73.1%.

For the compound `CC1(C)CC[C@]2(C(=O)OC(=O)[C@]34CCC(C)(C)C[C@@H]3C3=CC[C@@H]5[C@@]6(C)CCC(=O)C(C)(C)[C@@H]6CC[C@@]5(C)[C@]3(C)CC4)CC[C@]3(C)C(=CC[C@@H]4[C@@]5(C)CCC(=O)C(C)(C)[C@@H]5CC[C@]43C)[C@H]2C1`, the growth in the assay with DU-145 prostate was 77.4% [100 µM]; in the assay with K-562 leukemia, 36.4% [100 µM]; in the assay on MALME-3M melanoma, 81.2% [100 µM]; in the assay with MDA-MB-231 breast, 45.7% [100 µM]; with RXF 393 renal, 62.6% [100 µM]; in the assay with SF-268 CNS, 63.4% [100 µM]. In addition, the growth in the assay with SF-295 CNS was 76.5% [100 µM]; with SF-539 CNS, 61.6% [100 µM]; with UACC-257 melanoma it was 69% [100 µM]; in the assay with M14 melanoma, 77.9% [100 µM]; in the assay on HCT-15 colon, 73.6% [100 µM]; in the assay on HT29 colon, 44.8% [100 µM]. For the same compound, the growth with SNB-75 CNS was 15.8% [100 µM]; in the assay with SNB-19 CNS, 62.8% [100 µM]; in the assay on U251 CNS, 64.6% [100 µM]; in the assay with PC-3 prostate, 36.6% [100 µM]; in the assay on SK-MEL-5 melanoma, 25% [100 µM]; with UACC-62 melanoma it was 49.9% [100 µM]. Also, the growth in the assay with LOX IMVI melanoma is 64.6% [100 µM]; in the assay on SK-MEL-28 melanoma it was 81.7% [100 µM].

Take `c1nc(N2CCOCC2)c2[nH]ccc2n1`: the growth is 106% in the assay with DU-145 prostate; 92.7% in the assay on K-562 leukemia; 109% with MALME-3M melanoma; 107% in the assay on MDA-MB-231 breast; 117% in the assay with RXF 393 renal; 102% in the assay with SF-268 CNS. For the same compound, the growth in the assay with SF-295 CNS is 112%; in the assay on SF-539 CNS, 111%; in the assay on UACC-257 melanoma, 105%; in the assay with M14 melanoma it was 103%; in the assay with HCT-15 colon it was 105%; in the assay on HT29 colon, 96%. Besides, the growth in the assay with SNB-75 CNS was 97.6%; in the assay with SNB-19 CNS it was 107%; with U251 CNS it was 100%; in the assay on PC-3 prostate, 107%; in the assay on SK-MEL-5 melanoma, 111%; with UACC-62 melanoma it was 103%. The growth in the assay with LOX IMVI melanoma was 99.8%.

For the compound `CC(C)(C)c1cc(C(=O)Nc2ccccc2C(=O)NCCN)cc(C(C)(C)C)c1`, the growth with DU-145 prostate was 15.8%; in the assay with K-562 leukemia it was -11.2% (active); in the assay with MALME-3M melanoma, 47.7%; with MDA-MB-231 breast, -69.4% (active); in the assay with RXF 393 renal, -89.3% (active); in the assay with SF-268 CNS it was 57.5%. The growth in the assay on SF-295 CNS is -69.4% (active); with SF-539 CNS, 63.4%; in the assay on UACC-257 melanoma it was 63.2%; in the assay on M14 melanoma, -73.9% (active); in the assay on HCT-15 colon it was -56.7% (active); in the assay with HT29 colon, -41.3% (active). For the same compound, the growth in the assay on SNB-75 CNS is 66.5%; with SNB-19 CNS, -46.1% (active); in the assay with U251 CNS, -57.3% (active); with PC-3 prostate, 4.8% (active); in the assay on SK-MEL-5 melanoma, 46%; in the assay with UACC-62 melanoma, -58.3% (active). For the same compound, in the assay with LOX IMVI melanoma, the growth was -98.5% (active).

Regarding `Nc1cc(N)c(N=Nc2ccc(S(=O)(=O)O)cc2)cc1N=Nc1ccc(-c2ccc(N=Nc3ccc(O)c(C(=O)O)c3)cc2)cc1`, the growth in the assay with DU-145 prostate is 111%; in the assay on K-562 leukemia it was 108%; in the assay with MALME-3M melanoma it was 93.2%; in the assay with MDA-MB-231 breast, 100%; with RXF 393 renal, 124%; with SF-268 CNS it was 104%. For the same compound, the growth is 103% in the assay with SF-295 CNS; 100% with SF-539 CNS; 101% in the assay with UACC-257 melanoma; 99.8% with M14 melanoma; 103% in the assay on HCT-15 colon; 103% with HT29 colon. Also, the growth with SNB-75 CNS is 98.9%; in the assay with SNB-19 CNS, 95.6%; in the assay on U251 CNS, 101%; in the assay on PC-3 prostate, 98.2%; in the assay on SK-MEL-5 melanoma, 101%; in the assay on UACC-62 melanoma, 94.6%. Further, in the assay with LOX IMVI melanoma, the growth is 100%.

For `Cc1cc(C)c(O)c(CNCCCCCCNCc2cc(C)cc(C)c2O)c1`, the growth was 7.45% (active) in the assay with DU-145 prostate; -63% (active) in the assay on K-562 leukemia; -81.9% (active) in the assay on MALME-3M melanoma; -44% (active) in the assay on MDA-MB-231 breast; -2.77% (active) in the assay on RXF 393 renal; 23.9% in the assay with SF-268 CNS. In addition, the growth was -83.6% (active) in the assay on SF-295 CNS; -85.3% (active) in the assay with SF-539 CNS; -80.6% (active) in the assay on UACC-257 melanoma; -79.9% (active) in the assay on M14 melanoma; -53.2% (active) with HCT-15 colon; -6.14% (active) with HT29 colon. Further, the growth with SNB-75 CNS is -23.7% (active); in the assay with SNB-19 CNS, -46.1% (active); in the assay on U251 CNS it was -59.2% (active); in the assay with PC-3 prostate it was 34.7%; in the assay with SK-MEL-5 melanoma, -91.8% (active); in the assay with UACC-62 melanoma it was -68.9% (active). The growth in the assay with LOX IMVI melanoma is -85% (active).

As for `CC(C)C1=NOC(=O)C1=Cc1cn(-c2ccccc2)nc1-c1ccc(Br)cc1`, the growth in the assay with DU-145 prostate is 92.9%; in the assay with K-562 leukemia, 43.4%; with MALME-3M melanoma it was 87.7%; in the assay on MDA-MB-231 breast, 91.5%; in the assay on RXF 393 renal, 70.3%; in the assay on SF-268 CNS it was 102%. Moreover, the growth is 96.8% in the assay on SF-295 CNS; 78.5% in the assay with SF-539 CNS; 100% in the assay with UACC-257 melanoma; 76.6% in the assay on M14 melanoma; 74.3% with HCT-15 colon; 60.3% in the assay on HT29 colon. The growth in the assay with SNB-75 CNS is 65.6%; in the assay on SNB-19 CNS it was 90.3%; with U251 CNS, 73.7%; in the assay with PC-3 prostate it was 82.3%; with SK-MEL-5 melanoma it was 97.2%; in the assay on UACC-62 melanoma, 76.1%. Further, the growth with LOX IMVI melanoma was 26.4%.
